aSyn 5UTR act – Activators via SNCA 5'UTR binding, MLPCN. alpha-synuclein 5'UTR reporter, activators screen. activity score, % (tested at 7.5 µM), hits read low. 7.1% of 300,000 active; in the data active = activity score below about -60%
Each line names hits and unclear results; the compound was inactive in the other large screens. Not all results are given here.

COc1ccc(OCc2nc3ccccc3[nH]2)cc1	aSyn 5UTR act -113
CN(Cc1nc(-c2ccccc2)no1)C1CCOCC1	aSyn 5UTR act -98
CC1CCN(CCNC(=O)c2ccc3c(=O)n(Cc4ccc(Cl)cc4)c(=S)[nH]c3c2)CC1	none
CCOC(=O)c1sc(N2C(=O)C(O)=C(C(=O)c3ccco3)C2c2cccc(Cl)c2)nc1C (configuration not stated)	aSyn 5UTR act -81
O=[N+]([O-])c1ccc(N/N=C/c2c[nH]c3ccccc23)cc1	aSyn 5UTR act -139
Fc1ccc(-n2nnc(-c3cccnc3Cl)n2)cc1	aSyn 5UTR act -86
CC(C)(C)c1ccc(NC(=O)COC(=O)C2=COCCO2)cc1	aSyn 5UTR act -90
C=C(C)C1CC=C(C)/C(=N/NC(=O)c2cccs2)C1 (configuration not stated)	aSyn 5UTR act -124
CCc1c(C)sc(NC(=O)c2cccs2)c1C#N	aSyn 5UTR act -158
O=c1cc(-c2ccccc2Cl)oc2c(Br)ccc(O)c12	aSyn 5UTR act -130
Cc1ccc(C)c(Nc2nc(N)c3ccccc3n2)c1	aSyn 5UTR act -157
CCOC(=O)C1=C(COC(=O)c2cccc(N(C)C)c2)NC(=O)NC1C (configuration not stated)	aSyn 5UTR act -136
O=C(NC1CC(=O)c2sccc21)c1ccc(Cl)cc1Cl (configuration not stated)	aSyn 5UTR act -86.6
COc1ccc(NCc2nnc(SCC(=O)Nc3cc(C(F)(F)F)ccc3Cl)o2)cc1	aSyn 5UTR act -63
CN(C)C(=O)c1ccc(-c2cc(C(F)(F)F)nn2C)s1	aSyn 5UTR act -151.9
Fc1ccccc1N=C1NN=C(c2ccccc2)CS1	aSyn 5UTR act -199
CC(C)NCC(O)Cn1c2c(c3ccccc31)CCc1c-2cnn1-c1ccccc1 (configuration not stated)	none
Cc1ccc(NC(=O)n2ncc3c(C)cccc32)c(C)c1	aSyn 5UTR act -108.1
Cc1ccc(C(=O)c2ccc(N3CCOCC3)c(F)c2)cc1	aSyn 5UTR act -109.0
COc1ccc(-n2c(C)cc(/C=C3\SC(=O)NC3=O)c2C)cc1	aSyn 5UTR act -145.9
COc1ccc(OCc2cc(C(=O)N(C)CCC3CCOCC3)no2)c(Cl)c1	aSyn 5UTR act -75.5
COC(CN(C(=O)CCl)C(C(=O)NC1CCCCC1)c1ccccc1C)OC (configuration not stated)	aSyn 5UTR act -71
CN(C)c1ncc(C2=C(Cl)C(=O)C(N3CCCC3)=C(Cl)C2=O)s1	aSyn 5UTR act -70
C(=N\Nc1nc2ccccc2s1)/c1cccs1	aSyn 5UTR act -212
CCOC(=O)c1ccc(NCCOC)c([N+](=O)[O-])c1	aSyn 5UTR act -90.9
COC(=O)c1oc2ccccc2c1N	aSyn 5UTR act -63.1
Cc1ccc(-c2ccc(SCC(=O)c3ccccc3)nn2)cc1	aSyn 5UTR act -65
N#Cc1cc2c(nc1SCC(=O)Nc1sc3c(c1C#N)CCC3)CCCCCC2	aSyn 5UTR act -93
COc1ccc(N=Cc2nc(-c3ccco3)oc2O)cc1	aSyn 5UTR act -111.2
COc1ccccc1CNC(=O)Cc1ccccc1	aSyn 5UTR act -77
Cn1cc(Cl)c(C(=O)N/N=C/c2ccc3c4c(cccc24)CC3)n1	aSyn 5UTR act -126.4
O=C(c1cccs1)N1CCc2ccccc21	aSyn 5UTR act -157
COc1ccc(C(=O)CN2C(=O)NC3(CCCCCC3)C2=O)cc1	aSyn 5UTR act -90
CCOc1cc(/C=N\Nc2nc(Nc3ccccc3)nc(N3CCOCC3)n2)ccc1OC(=O)c1ccco1	aSyn 5UTR act -91
Cc1ccc(NC(=S)NCCc2ccccc2)nc1	aSyn 5UTR act -99
CCCS(=O)(=O)c1nc(S(=O)(=O)c2ccc(C)cc2)c(N2CCN(CCO)CC2)s1	aSyn 5UTR act -98
Cc1cc2nc(N3CCN(C(=O)c4cccs4)CC3)sc2cc1C	aSyn 5UTR act -130
CCC(=O)Nc1cccc(NC(=S)NC(=O)c2ccccc2Cl)c1	aSyn 5UTR act -81.9
Cc1nnc(SCc2ccccc2)nc1-c1ccccc1	aSyn 5UTR act -123.7
CCc1c(C(=O)Nc2ccc(OC)cc2)[nH]c(C)c1C(C)=O	aSyn 5UTR act -93
Cc1ccc(-n2nnc(-c3cccnc3Cl)n2)cc1	aSyn 5UTR act -78
COc1ccc(C2C(C(=O)Nc3cc(OC)c(OC)c(OC)c3)c3ccccc3C(=O)N2C)cc1 (configuration not stated)	none
Cc1ccc(/C=N/NC(=O)c2nn(C)cc2Cl)cc1	aSyn 5UTR act -107.8
CCCC(=O)NC(c1cccs1)c1cc(Cl)c2cccnc2c1O (configuration not stated)	none
CSc1nc2ccc(NC(=O)c3ccco3)cc2s1	aSyn 5UTR act -134
O=C(Nc1ccc(Oc2cccnc2)cc1)c1ccccc1F	aSyn 5UTR act -115
Cc1ccc(N2CCN(C(=O)c3cc(C(=O)c4ccccc4C)c[nH]3)CC2)c(C)c1	none
C/C(N)=C(/C#N)C(=O)CSc1ccccc1F	aSyn 5UTR act -115
CC(C)(C)C1CCc2nc(NC(=O)Cc3cn4ccsc4n3)sc2C1 (configuration not stated)	aSyn 5UTR act -66
COc1ccc(C(C(=O)NC2CCCCC2)N(C(=O)CCl)c2cccc(Cl)c2)cc1 (configuration not stated)	aSyn 5UTR act -74.3
COCCn1c(COc2ccc(C)cc2)nc2ccccc21	aSyn 5UTR act -95
O=C(Nc1nc2ccccc2[nH]1)c1ccc(Cl)c([N+](=O)[O-])c1	aSyn 5UTR act -109
Cc1ccc(NC2(C#N)C(=O)Nc3ccccc32)cc1C (configuration not stated)	aSyn 5UTR act -89
CC(C)(C)C(=O)Nc1ccc2oc(-c3cc(F)c(F)cc3Cl)nc2c1	aSyn 5UTR act -251.9
C/C(N)=C(/C#N)C(=O)CSc1nnc(Nc2ccccc2)s1	aSyn 5UTR act -125
CCOC(=O)C(C(=O)OCC)C1OC(=O)c2cc3c(cc21)C(=O)OC3C(C(=O)OCC)C(=O)OCC (configuration not stated)	aSyn 5UTR act -77.3
CC(=O)Nc1cccc(-c2nnc(-c3ccccc3)o2)c1	aSyn 5UTR act -150
Cc1[nH]c2ccccc2c1CN1CCc2ccccc2C1	aSyn 5UTR act -62
COC(=O)Nc1nnc(/C=C/c2ccc(OC)cc2)s1	aSyn 5UTR act -109
Cc1ccc(OCc2cc(C(=O)N3CCN(C)C[C@@H]3c3ccccc3)no2)cc1C	aSyn 5UTR act -106
COc1ccc(-c2noc(-c3ccc(Cl)cc3[N+](=O)[O-])n2)cc1OC	aSyn 5UTR act -118.4
Cc1cc(SCC(=O)c2ccccc2)nc(=O)[nH]1	aSyn 5UTR act -107
Cc1ccc(-c2nc3ccsc3c(=O)[nH]2)cc1	aSyn 5UTR act -137
COc1ccc(C(=O)Nc2ccc3c4c(cccc24)CC3)cc1	aSyn 5UTR act -84
CC(C)OC(=O)/C(=C\c1ccc2c(c1)c1ccccc1n2C)NC(=O)c1ccccc1	aSyn 5UTR act -113
O=C(NCc1ccccn1)Nc1ccc(Br)cc1Cl	aSyn 5UTR act -72.3
CCCCCCn1c2c(c(=N)c3c1CCC3)CCC2	none
COCCn1c(COc2ccc(OC)cc2)nc2ccccc21	aSyn 5UTR act -82
Nc1[nH]nc2c1NN(c1ccc(Cl)cc1Cl)N2	aSyn 5UTR act -139.6
CNc1oc(/C=C/c2ccccc2)nc1C#N	aSyn 5UTR act -275
O=C(Nc1cccc(Br)c1)c1ccn[nH]1	aSyn 5UTR act -102
O=C(NC1=NCCS1)C1COc2ccccc2O1 (configuration not stated)	none
COc1cccc(C(=O)O/N=C(\N)c2ccccn2)c1OC	aSyn 5UTR act -74
Cc1ccc(C(=O)c2cc3ccccc3o2)cc1C	aSyn 5UTR act -68
CCN(CC)c1ccc(NC(=S)NC(=O)C2CCC2)cc1	aSyn 5UTR act -64
CC(=O)COc1ccc2c3c(c(=O)oc2c1C)CCCCC3	aSyn 5UTR act -120
O=C(Nc1ccc(-n2ccc(C(F)(F)F)n2)cc1)Nc1cccc(Cl)c1	aSyn 5UTR act -81
O=c1cc(-c2ccc(Cl)cc2)[nH]c2ccccc12	aSyn 5UTR act -68.9
CS(=O)(=O)c1ccc2nc(NC(=O)c3ccccc3Cl)sc2c1	aSyn 5UTR act -109
N/C(=N\N=C\c1ccc(O)cc1)c1nonc1N	aSyn 5UTR act -182
Cc1cc(C)cc(N(C(=O)c2cc3ccccc3oc2=O)C2C=CS(=O)(=O)C2)c1 (configuration not stated)	aSyn 5UTR act -126
NC(=O)N=Nc1c2[nH]c3ccccc3nc-2c2ccccc12	aSyn 5UTR act active
